# Screening results deposited in PubChem by several laboratories.
# ABHD5 PLIN5 PPI = inhibitors of human ABHD5-perilipin-5 interaction; inhibition, % at 4 µM; AID 602281; Q00G26+Q8WTS1; actives 0.78% (n = 360,000); Split G. princeps luciferase complementation, luminescence, 4 h;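 active = inhibition above the mean inhibition across every tested compound plus 3 SD, cut at about 22% in these data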;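 also: 0% = DMSO only wells and the 100% control is not disclosed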
# NOD2-RIPK2 inh = blocks binding of human NOD2 to RIPK2. inhibition, % at 4.98 µM. O43353. CHO BLA complementation NOD2-RIPK2, CCF4 ratio. actives 0.38% (n = 360,000). AID 624267; in the data active = inhibition above about 21%;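 also: 0% = vehicle only and 100% = reference blocker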
# HTR2A ag = mouse HTR2A agonism via beta-arrestin recruitment; AID 624169; P35363; CHO-K1 mHTR2A beta-arrestin complementation, luminescence; percent of 30 µM serotonin response; actives 0.66% (n = 360,000); activation, % at 7.6 µM;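 active = activation above a run cutoff, the mean activation of all tested compounds plus 3 SD, cut at about 14% in these data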;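 also: 0% = plate median of compound wells and 100% = 30 µM serotonin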
# Target sequence (P35363 whole entry, looked up): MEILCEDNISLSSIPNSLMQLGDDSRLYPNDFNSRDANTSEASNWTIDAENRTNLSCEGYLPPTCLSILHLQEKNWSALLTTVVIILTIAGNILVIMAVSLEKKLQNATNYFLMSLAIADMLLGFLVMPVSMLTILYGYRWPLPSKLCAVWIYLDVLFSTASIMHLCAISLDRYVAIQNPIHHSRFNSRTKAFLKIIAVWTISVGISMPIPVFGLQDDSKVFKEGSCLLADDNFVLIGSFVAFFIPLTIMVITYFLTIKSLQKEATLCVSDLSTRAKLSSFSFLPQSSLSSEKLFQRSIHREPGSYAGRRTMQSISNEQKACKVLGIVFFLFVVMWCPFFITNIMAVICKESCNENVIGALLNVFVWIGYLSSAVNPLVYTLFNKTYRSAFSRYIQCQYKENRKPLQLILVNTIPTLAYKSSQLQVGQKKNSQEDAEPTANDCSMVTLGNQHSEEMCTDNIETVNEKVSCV
# CRFBP-R2 block = CRF-BP/CRF-R2 complex antagonism | actives 0.59% (n = 350,000) | inhibition, % at 11.8 µM | HEK293 CRF-R2/CRF-BP, CRF-induced calcium fluorescence;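 active = inhibition of the ligand-induced calcium signal above about 50% at the single tested concentration, limit read from the data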
# TLR9-MyD88 inh = TLR9-MyD88 interaction inhibition | Q9NR96+Q99836 | CHO BLA complementation TLR9-MyD88, CCF4 FRET ratio | inhibition, % at 4.98 µM | actives 0.21% (n = 340,000);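 active = inhibition above the mean over all tested compounds plus 3 SD, cut at about 21% in these data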;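 also: 0% = DMSO only wells and 100% = clavulanate BLA inhibitor control wells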
# TLR4 MyD88 comp = inhibitors of human TLR4-MyD88 binding | inhibition, % at 8.4 µM | HeLa CL3-4 TLR4/MyD88 BLA complementation, FRET ratio | actives 0.18% (n = 200,000) | AID 861 | O00206+Q99836; in the data active = inhibition above about 25%;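 also: 0% = vehicle and 100% = reference inhibitor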
# Numbers without * were called inactive; x = not tested or not shown. A selection: hits, their analogues and other compounds. The true share with any hit is near 2.4%.
SMILES,ABHD5 PLIN5 PPI,NOD2-RIPK2 inh,HTR2A ag,CRFBP-R2 block,TLR9-MyD88 inh,TLR4 MyD88 comp
c1ccc(SSc2ccccn2)nc1,35*,2,-4,-14,2,x
Cc1ccc([C@H]2C[C@@H](O)[C@H](n3cc(COC(=O)c4ccccc4)nn3)CN2C(=O)c2cccs2)cc1,-4,-5,7,0,-15,x
CCOc1ccc(NC(=O)Nc2cc(C)ccc2F)cc1,4,1,-4,66*,-6,10
O=[N+]([O-])c1ccccc1-c1ccc(/C=N/n2cnnc2)o1,-5,6,-3,-4,0,2
CCOc1ccc(S(=O)(=O)n2ccc(C)n2)c2ccccc12,-5,-8,-10,55*,-11,-6
Cc1cccc(-c2cnc(C(O)Cc3ccccc3)[nH]2)c1 (stereo not drawn),3,11,1,x,x,x
COc1cc(NC(=O)[C@H](C)NC(=O)N2CCn3c2nc2ccccc23)cc(OC)c1,6,2,0,86*,0,x
CCOc1ccc(NC(=O)Nc2cc(C(C)C)c(O)cc2C)cc1,-5,-7,-4,34,7,x
COC(=O)C1=C(\O)CCCC/C=C\1C(=O)O,22*,0,9,10,-3,x
O=C(C(=O)N1CCC(Cc2ccccc2)CC1)c1ccccc1,-11,-14,-10,x,x,x
Cc1noc(C)c1Cn1c(C)c(C(=O)NCc2ccc3c(c2)OCCO3)sc1=O,-5,8,-2,x,x,x
COc1ccc(NC(=O)CN2CCCC2c2cccs2)cc1S(=O)(=O)N1CCCCC1 (stereo not drawn),6,-1,-7,64*,1,x
CC1(C(=O)NCc2cccs2)CCN1CCc1ccccc1 (stereo not drawn),-5,-9,-8,x,x,x
C[C@H](CO)N1C[C@H](C)[C@@H](CN(C)C(=O)Nc2ccc(C(F)(F)F)cc2)Oc2c(NC(=O)Nc3ccc(C(F)(F)F)cc3)cccc2C1=O,-3,-9,15*,-1,1,x
Cc1c(C(=O)NN)nn(-c2ccc(Cl)cc2)c(=O)c1C#N,-3,-9,-2,82*,4,-2
COc1ccc(S(=O)(=O)N2CCC[C@H]2C(=O)N2CCC[C@H]2C(=O)N(C)Cc2ccccc2)cc1C,-5,3,-3,x,x,x
Cc1cc(OCC(=O)C(C)(C)C)c2c(C)c(C)c(=O)oc2c1,1,-4,-2,109*,3,-5
COc1ccc(-c2nn(-c3ccccc3C)cc2CNCc2cccnc2)cc1F,5,-4,1,73*,3,7
CC(=O)c1ccc(OC2(C)CCN(CCOc3ccc(C)cc3)C2)cc1 (stereo not drawn),1,-16,5,x,x,x
Cn1c2c(c(=O)n(C)c1=O)C(c1ccccc1Cl)CC(=O)N2 (stereo not drawn),4,-22,3,-3,-13,-7
CN1CCN(CC(O)COc2ccc(S(=O)(=O)N3CCOCC3)cc2)CC1 (stereo not drawn),-1,-13,0,0,-10,x
C=CCOc1ccc(/C=C2\SC(=S)N(C(C(=O)O)c3ccccc3)C2=O)cc1 (stereo not drawn),-12,-15,-2,55*,8,x
CCOc1ccc(/C=C/C(=O)c2ccc(-c3ccccc3)cc2)cc1,5,-12,5,-5,7,-13
O=C1NC[C@@H](CCCCN2CCN(CCC3CCCCC3)C(=O)C2=O)N(CC2CCCCC2)C1=O,-4,-4,-1,x,x,x
Cc1cccc2c(CCNC(=O)c3ccc([N+](=O)[O-])cc3)c[nH]c12,0,0,-5,57*,-2,-5
SMILES,ABHD5 PLIN5 PPI,NOD2-RIPK2 inh,HTR2A ag,CRFBP-R2 block,TLR9-MyD88 inh,TLR4 MyD88 comp
COC(=O)C1=CN(c2cccc(OCc3ccccc3)c2)C(N)=C(C#N)C1c1cccc(OC)c1OC (stereo not drawn),10,-25,7,x,x,x
CCc1nc2ccc(C(=O)N(C)C(C)C)cn2c1N(CC)Cc1cccc(Br)c1,12,-7,-1,x,x,x
COc1ccc(/C=N\NC(=O)c2cc(O)c(O)c(O)c2)cc1CN1CCN(c2ccc(F)cc2)CC1,22*,-4,-3,18,-5,3
CN(C)CCCN(C(=O)COc1ccc(Cl)cc1)c1nc2cc3c(cc2s1)OCO3,23*,-4,-11,-2,3,x
COc1ccc(C(C(=O)NC2CCCCC2)N(Cc2cccs2)C(=O)Cc2c[nH]c3ccccc23)cc1OC (stereo not drawn),5,-15,3,52*,9,-1
COc1ccc(NC(=O)Nc2ccc3nc([C@@H]4O[C@H](CO)[C@@H](O)[C@H](O)[C@H]4O)[nH]c3c2)cc1OC1CCCC1,-3,7,-1,x,x,x
O=C1N(CN2CCC3(CC2)OCCO3)c2ccccc2C12OCCCO2,0,4,4,20,1,-10
COc1ccc(-c2ccc(C(=O)N3CCOCC3)c3occc23)c(C)c1,-4,-10,-2,x,x,x
CCOC(=O)C1CCCN(C(=O)COC(=O)c2cccs2)C1 (stereo not drawn),9,-6,-1,95*,7,x
COc1ccc(C(=O)Nc2ccc3nc(N4CCOCC4)sc3c2)cc1OC,0,-3,-6,5,-7,x
O=C(NCc1ccc(F)cc1)c1cc(C2CCCCN2S(=O)(=O)Cc2ccccc2)on1 (stereo not drawn),4,-11,10,x,x,x
Cc1cc(C)cc(NC(=O)C2CCCN(c3nc(C)cc(C)n3)C2)c1 (stereo not drawn),-1,-3,3,15,2,3
COc1ccc(/C=C2\S/C(=N/S(=O)(=O)c3cccs3)NC2=O)cc1,1,0,1,69*,-3,-10
COc1ccc(NC(=O)c2nc3nccc(C)n3n2)cc1S(=O)(=O)N1CCOCC1,-1,-7,1,108*,6,x
CC12CCC(C(=O)Nc3ncc([N+](=O)[O-])s3)(OC1=O)C2(C)C (stereo not drawn),-6,5,11,63*,2,-2
CCOC(=O)C1CCCN(S(=O)(=O)c2ccccc2)C1 (stereo not drawn),4,-5,0,78*,-3,6
Cc1nn(-c2cc(C(F)(F)F)ccc2Cl)c2nc(C(F)(F)F)[nH]c(=O)c12,5,-5,2,38,8,-15
COc1cc(/C=C2\SC(=O)N(Cc3ccc(Cl)cc3)C2=O)cc([N+](=O)[O-])c1O,4,-1,-1,55*,-1,-11
